Source: PubChem BioAssay AID1159580 (chemical genetic matrix, 2015)
Values joined by “and” are separate entries in the source; they are usually repeats but may differ in a detail not shown here. Identical values can stand only once. The whole screen tested about 5,500 compounds, of which about 2,000 (36%) were called active. Not shown: some 18% with an inconclusive outcome. Cut-off read from the data, not from the text of the source: active = normalized growth mostly below about 0.91 (no sharp cut-off); inconclusive = no clear call, values can overlap the other calls; inactive = mostly above about 0.92. The list shows a part of the results.

Assay: chemical genetic growth profiling, strain panel (AID 1159580);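 note: tested at 20 µM; growth read once vehicle control cultures reached saturation at 30 °C; 1 = growth at the plate median or of vehicle wells; lower values mean less growth of the strain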
Settings: S. cerevisiae deletion strains, growth OD

Measured: normalized growth

CC(=O)O[C@@H]1C[C@@]2(C)[C@H](c3ccoc3)C[C@H]3O[C@]32[C@]2(C)C(=O)C(O)=C3C(C)(C)C(=O)C=C[C@]3(C)C12 (some centres not stated)
inactive: locus YAL021C, strain ccr4, stronger effect = lower value 0.983 | locus YAL030W, strain snc1, stronger effect = lower value 0.968 | locus YBL061C, strain skt5, stronger effect = lower value 0.953 | locus YBR021W, strain FUR4, stronger effect = lower value 1.05 | locus YBR023C, strain chs3, stronger effect = lower value 0.947 | locus YBR171W, strain sec66, stronger effect = lower value 0.929 | locus YBR229C, strain ROT2, stronger effect = lower value 0.927 | locus YBR231C, strain swc5, stronger effect = lower value 0.94 | locus YBR279W, strain paf1, stronger effect = lower value 0.97 | locus YCL016C, strain dcc1, stronger effect = lower value 0.969 | locus YCL061C, strain MRC1, stronger effect = lower value 0.96 | locus YCL069W, strain vba3, stronger effect = lower value 0.956 | locus YCR088W, strain abp1, stronger effect = lower value 0.951 | locus YDL005C, strain med2, stronger effect = lower value 0.958 | locus YDL035C, strain GPR1, stronger effect = lower value 0.914 | locus YDL040C, strain nat1, stronger effect = lower value 0.953 | locus YDL101C, strain DUN1, stronger effect = lower value 0.933 | locus YDL134C, strain PPH21, stronger effect = lower value 0.921 | locus YDL185W, strain tfp1, stronger effect = lower value 0.931 | locus YDR001C, strain nth1, stronger effect = lower value 0.968 | locus YDR069C, strain doa4, stronger effect = lower value 0.942 | locus YDR150W, strain NUM1, stronger effect = lower value 0.969 | locus YDR195W, strain ref2 1.04 | locus YDR297W, strain sur2, stronger effect = lower value 0.954 | locus YDR334W, strain swr1, stronger effect = lower value 0.963 | locus YDR335W, strain msn5, stronger effect = lower value 0.969 | locus YDR388W, stronger effect = lower value 0.951 | locus YEL003W, strain gim4, stronger effect = lower value 0.927 | locus YEL037C, strain rad23, stronger effect = lower value 0.961 | locus YEL061C, strain CIN8 (second series), stronger effect = lower value 0.955 | locus YEL061C, strain CIN8, stronger effect = lower value 0.965 | locus YER015W, strain faa2, stronger effect = lower value 0.966 | locus YER016W, strain bim1, stronger effect = lower value 0.953 | locus YER110C, stronger effect = lower value 0.953 | locus YER111C, strain swi4, stronger effect = lower value 0.94 | locus YFR010W, strain ubp6, stronger effect = lower value 0.955 | locus YGL078C, strain dbp3, stronger effect = lower value 0.975 | locus YGL167C, strain pmr1, stronger effect = lower value 0.957 | locus YGL173C, strain kem1, stronger effect = lower value 0.924 | locus YGL227W, strain vid30, stronger effect = lower value 0.964 | locus YGL240W, strain doc1, stronger effect = lower value 0.94 | locus YGL248W, strain PDE1, stronger effect = lower value 0.933 | locus YGR135W, strain pre9, stronger effect = lower value 0.954 | locus YHR013C, strain ard1, stronger effect = lower value 0.853 | locus YHR027C, strain rpn1, stronger effect = lower value 0.965 | locus YHR030C, strain SLT2, stronger effect = lower value 0.887 | locus YHR079C, strain IRE1 (second series), stronger effect = lower value 0.952 | locus YHR079C, strain IRE1, stronger effect = lower value 0.926 | locus YHR094C, strain hxt1, stronger effect = lower value 0.957 | locus YHR200W, strain rpn10, stronger effect = lower value 0.943 | locus YIL073C, strain SPO22, stronger effect = lower value 0.811 | locus YIL125W, strain kgd1, stronger effect = lower value 0.966 | locus YIR030C, strain dcg1, stronger effect = lower value 0.959 | locus YJL092W, strain hpr5, stronger effect = lower value 0.945 | locus YJL095W, strain BCK1 (second series), stronger effect = lower value 0.967 | locus YJL115W, strain asf1, stronger effect = lower value 0.98 | locus YJL134W, strain LCB3, stronger effect = lower value 0.958 | locus YJL154C, strain vps35, stronger effect = lower value 0.985 | locus YJL164C, strain tpk1, stronger effect = lower value 0.927 | locus YJL168C, strain set2, stronger effect = lower value 0.961
active: locus YAL026C, strain drs2, stronger effect = lower value 0.892 | locus YBR009C, strain hhf1, stronger effect = lower value 0.867 | locus YCL011C, strain gbp2, stronger effect = lower value 0.88 | locus YCL029C, strain bik1, stronger effect = lower value 0.907 | locus YDL074C, strain BRE1, stronger effect = lower value 0.754 | locus YDL192W, strain arf1, stronger effect = lower value 0.822 | locus YDR101C, strain arx1, stronger effect = lower value 0.908 | locus YDR137W, strain rgp1, stronger effect = lower value 0.639 | locus YDR159W, strain sac3, stronger effect = lower value 0.777 | locus YDR162C, strain NBP2, stronger effect = lower value 0.658 | locus YDR318W, strain mcm21, stronger effect = lower value 0.844 | locus YDR392W, strain spt3, stronger effect = lower value 0.326 | locus YDR502C, strain sam2, stronger effect = lower value 0.896 | locus YER155C, strain BEM2 (second series), stronger effect = lower value 0.826 | locus YER155C, strain BEM2, stronger effect = lower value 0.902 | locus YER167W, strain BCK2, stronger effect = lower value 0.896 | locus YGL086W, strain mad1, stronger effect = lower value 0.839 | locus YGL253W, strain hxk2, stronger effect = lower value 0.866 | locus YGR078C, strain PAC10, stronger effect = lower value 0.844 | locus YGR229C, strain SMI1, stronger effect = lower value 0.787 | locus YGR252W, strain gcn5, stronger effect = lower value 0.74 | locus YHR129C, strain ARP1, stronger effect = lower value 0.889 | locus YHR142W, strain chs7, stronger effect = lower value 0.861 | locus YIL066C, strain RNR3, stronger effect = lower value 0.766 | locus YJL129C, strain trk1, stronger effect = lower value 0.822 | locus YJL166W, strain qcr8, stronger effect = lower value 0.873
0.749 (active) and 0.918 (inactive): locus YJL095W, strain BCK1, stronger effect = lower value
